Reference: PubChem BioAssay AID2546 (National Center for Advancing Translational Sciences (NCATS), 2010)
About 11,000 (3.5%) of roughly 310,000 compounds were called active. Another 8% or so got no clear call; they are omitted. Shown is part of a subset that was picked to be rich in actives. Values without a mark were called inactive. Calls come from the whole dose curve; as a rule, active = well fitted inhibition curve with a large enough effect; inconclusive = small, poorly fitted or top-dose-only effect, or effect the other way; inactive = flat fitted curve, though single readings scatter.

Test: VP16 counterscreen qHTS for inhibitors of ROR gamma transcriptional activity;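 note: Gal4-VP16 expression switched on by copper sulfate through the metallothionein promoter; nearly all actives have a fitted effect of over 50% in size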
Settings: Drosophila S2 Gal4-VP16 UAS-luciferase, luminescence, 20 h; series mostly up to 53.6 µM; activity, negative = inhibition: at the top concentration
% is set by controls: 0 for no effect and ±100 for the full control effect; potency is the fitted concentration of half-maximal effect.

| SMILES | activity, negative = inhibition | Potency |
| --- | --- | --- |
| Cc1ccc(CNC(=O)Cc2cn(C)c3ccccc23)cc1 | -17.6% | – |
| CC(C)[C@H](NC(=O)N1CCn2c1nc1ccccc12)C(=O)NCCc1ccccc1 | 0% | – |
| CC1CN(C(=S)Nc2ccccc2F)CC(C)O1 (stereo not drawn) | 0.303% | – |
| O=C(CO/N=C/c1ccccc1O)NNC(=O)c1ccccc1Cl | – | 14.1 µM (active) |
| Cc1n[nH]c(=O)n1-c1ccc(C(C)C)cc1 | 6.72% | – |
| Cc1nc2cc3c(cc2s1)OCO3 | -16.5% | – |
| COc1ccc2cc(C(=O)NCC3CCCO3)[nH]c2c1 (stereo not drawn) | 5.86% | – |
| COc1ccc(-c2nc(SCC(=O)N3CCCC3)n[nH]2)cc1 | 0.997% | – |
| Cc1cccc(NC(=O)c2cccnc2Cl)n1 | 6.9% | – |
| CC(C)Cc1nnc(NC(=O)CN2C(=O)NC3(CCCCC3)C2=O)s1 | -2.73% | – |
| O=C(Nc1ccccc1C(F)(F)F)N1CCCC1c1cccnc1 (stereo not drawn) | -1.56% | – |
| CC(=O)c1sc(NC(=O)c2ccc(C)cc2)nc1C | -5.98% | – |
| COc1ccccc1/C=C/C(=O)NC1CC2CCC1C2 (stereo not drawn) | 22.3% | – |
| N#CCSc1nc(-c2ccccc2)nc2ccc(F)cc12 | 0.836% | – |
| Cc1cc(-c2n[nH]c(=S)n2/N=C/c2ccco2)n[nH]1 | -4.55% | – |
| O=C(Cn1cnc2ccccc21)Nc1ccccc1-c1ccccc1 | -5.47% | – |
| COc1ccc(NC(=S)NCCN2CCC(C)CC2)cc1 | -17.1% | – |
| Nc1nc(CC(=O)CSc2ccc(Cl)cc2)nc(Nc2ccc(F)cc2)n1 | – | 12.6 µM (active) |
| CC(=O)Nc1ccc(S(=O)(=O)N2CCC(C(=O)NC3CC3)CC2)cc1 | -7.7% | – |
| COc1ccc(OCC(=O)Nc2ccc(N3CCC(C)CC3)cc2)cc1 | -2.59% | – |
| CC(=O)c1ccc(N2CCN(C(=O)C3CCN(S(=O)(=O)c4ccc5c(c4)CC(C)N5C(=O)C4CC4)CC3)CC2)cc1 (stereo not drawn) | -8.05% | – |
| COc1cccc(NC(=O)c2ccc(S(=O)(=O)N(C)C)cc2)c1 | 24.2% | – |

| SMILES | activity, negative = inhibition | Potency |
| --- | --- | --- |
| COc1cc(OC)c2c(-c3cccc(-c4cccc(N)c4)c3)cc(=O)oc2c1 | – | 10 µM (active) |
| S=C(NN=C1CCN(Cc2ccccc2)CC1)NC1CCCCC1 | -1.84% | – |
| Oc1ccccc1/C=N/n1c(-c2cccs2)n[nH]c1=S | -23.3% | – |
| C=CCn1c(SCC(=O)NC23CC4CC(CC(C4)C2)C3)nc(O)cc1=O | -4.61% | – |
| COc1ccc(-c2cc(C(F)(F)F)nc(S(C)(=O)=O)n2)cc1OC | – | 5.62 µM (active) |
| O=C(N/N=C/c1cc(Cl)cc([N+](=O)[O-])c1O)C(O)(c1ccccc1)c1ccccc1 | – | 0.891 µM (active) |
| O=C(Nc1nnc(-c2ccc(Cl)cc2)o1)c1ccccc1Br | – | 4.47 µM (active) |
| CCC1Sc2ccc(S(=O)(=O)CCC(=O)NCc3cccs3)cc2NC1=O (stereo not drawn) | -3.04% | – |
| COC(=O)Cc1ccc(NC(=S)NCc2ccccc2)cc1 | – | 31.6 µM (active) |
| COc1cccc(NC(=O)CCc2nnc3ccc(N4CCC(C)CC4)nn23)c1 | -2.26% | – |
| O=C(Nc1nnc(-c2ccco2)o1)c1ccc(S(=O)(=O)N2CCOCC2)cc1 | – | 5.62 µM (active) |
| CCOc1ccc(C(=O)NC(=S)Nc2ccc(N3CCOCC3)c(Cl)c2)cc1[N+](=O)[O-] | – | 3.98 µM (active) |
| O=C(Nc1ccccc1)/C(=C/c1ccc([N+](=O)[O-])cc1)NC(=O)c1ccccc1 | -5.61% | – |
| COc1cccc(CN(C)C(=O)CC23CC4CC(CC(C4)C2)C3)c1OC | -3.75% | – |
| Cc1cccc(NC(=O)Nc2nnc(-c3ccccc3)o2)c1 | 7.84% | – |
| CCN1CCN(c2ccc(NC(=O)c3cnccn3)cc2)CC1 | -0.768% | – |
| O=C(NNC(=S)NC1CCCCC1)c1ccccc1Cl | -4.51% [at 10 µM] | – |
| COc1ccc(NC(=O)C2COc3ccccc3O2)cc1 (stereo not drawn) | -10.7% | – |
| Fc1ccc(/C=N/n2c(COc3ccccc3)n[nH]c2=S)cc1 | -7.22% | – |
| C/C(CC(=O)Nc1ccc(N(C)C)cc1)=N\NC(=O)c1ccccc1F | 16.6% | – |
| CC(=O)Nc1cc(C(=O)O)ccc1S(=O)(=O)c1ccc(Cl)cc1 | 1.43% | – |
| Cc1nc2nc(SCC(=O)Nc3cccc(F)c3)[nH]c2cc1Br | -23.5% | – |

| SMILES | activity, negative = inhibition | Potency |
| --- | --- | --- |
| Cc1ccc(S(=O)(=O)NNC(=O)/C=C/c2cccc(F)c2)cc1 | -0.326% | – |
| CCCC(C)NC(=O)C1CCN(C(=O)C2CC(=O)N(c3ccc(C)cc3)C2)CC1 (stereo not drawn) | 12.6% | – |
| Cc1cccc(C(=O)N2CCCC(Nc3ccc(C(C)C)cc3)C2)n1 (stereo not drawn) | -6.89% | – |
| Cc1ccc(C(=O)c2coc3ccc(O)c(CN(C)C)c23)cc1 | -13.4% | – |
| CN(c1ccccc1)S(=O)(=O)c1ccc(NC(=O)COc2ccccc2)cc1 | 6.26% | – |
| CCC(=O)NCCc1nc2ccccc2n1CC | -3.17% | – |
| CC(C)CCNc1nc(N2CCCC2)c2c(c1C#N)CCN(C)C2 | – | 11.2 µM (active) |
| CC1CC(=S)Nc2ccccc2N1Cc1ccccc1 (stereo not drawn) | – | 3.16 µM (active) |
| Cn1cccc1C(=O)N1CCc2ccccc2C1 | -17.5% | – |
| O=[N+]([O-])c1ccc2c(c1)Nc1nc3ccccc3nc1N2 | 5.07% | – |
| NC(=O)c1ccc(Nc2ccc3c(c2)CCC3)c([N+](=O)[O-])c1 | -16.3% | – |
| O=C(NCCc1c[nH]c2ccccc12)C1CCN(Cc2ccc(Br)cc2)CC1 | -0.728% | – |
| C=CCn1c(CCc2ccc(OC(C)C)cc2)n[nH]c1=S | -0.265% | – |
| COC(=O)Cc1ccc(OCC(=O)Nc2ccc(OC(F)(F)F)cc2)cc1 | -4.79% | – |
| O=C(COC(=O)c1cccs1)NCc1cccs1 | 28.5% | – |
| O=C(Nc1nc(-c2ccc(-c3ccccc3)cc2)cs1)c1cnccn1 | – | 2 µM (active) |
| CCOC(=O)c1cccc(NC(=O)C2CCN(c3ncnc4c3nc3n4CCCCC3)CC2)c1 | 0% | – |
| Cc1c2cnn(CC(=O)NCCCN3CC(C)CC(C)C3)c(=O)c2c(C)n1Cc1ccc(Cl)cc1 (stereo not drawn) | -1.41% | – |
| Cc1nc2ccc(S(=O)(=O)N(C)CC(=O)NC(C)c3ccccc3)cc2s1 (stereo not drawn) | 13.1% | – |
| Cc1ccc(OCCOCCOc2ccc(Br)cc2/C=N\NC(=O)c2ccncc2)cc1 | – | 25.1 µM (active) |
| O=C(NCCS(=O)(=O)N1CCN(c2ccccc2F)CC1)c1ccc(Br)o1 | 1.1% | – |
| O=[N+]([O-])c1ccc(N(CCO)Cc2ccccc2)c([N+](=O)[O-])c1 | -0.982% | – |

| SMILES | activity, negative = inhibition | Potency |
| --- | --- | --- |
| CC(C)CNC(=O)C(=O)NCc1ccccc1 | -16.5% | – |
| CCc1ccc(/C=N/NC(=O)c2ccc(OC3CCCC3)cc2)s1 | – | 11.2 µM (active) |
| O=C(Nc1ccccc1F)c1ccc2c(c1)OCO2 | -8.17% | – |
| CCOC(=O)N1CCN(C(=O)C2CCN(c3ncnc4c3sc3cccc(F)c34)CC2)CC1 | -1.75% | – |
| COc1ccc(S(=O)(=O)Nc2cccnc2)c(Cl)c1Cl | -4.29% | – |
| O=C(O)c1ccc(/C=N/NC(=S)NCc2ccccc2)cc1 | -14.7% | – |
| COc1cc(Nc2nc3ccc(Cl)cc3n3cnnc23)cc(OC)c1OC | -7.36% | – |
| O=c1c2ccccc2nc2n1C(CSc1ccc(F)cc1)CN2 (stereo not drawn) | -0.667% | – |
| Cc1c(C)c(C)c(S(=O)(=O)NCCc2ccccn2)c(C)c1C | 12.6% | – |
| CC1CCN(C(=S)NC(=O)c2ccccc2Br)CC1 | – | 3.55 µM (active) |
| Cc1ccc(OCC(=O)Nn2cnc3ccccc32)cc1 | -19% | – |
| CCCc1cc(-c2n[nH]c(=S)n2CC)c2ccccc2n1 | -5.97% | – |
| COC(=O)CSc1nnc(NC(=O)CCc2ccccc2)s1 | -9.32% | – |
| O=S(=O)(/C=C/c1ccccc1)N1CCNCC1 | 4.26% | – |
| Cc1ccc(OCc2nc3ccccc3n2C)cc1 | -21.6% | – |
| COc1ccc(S(=O)(=O)Nc2ccc3oc(C)c(C(C)=O)c3c2)cc1 | – | 11.2 µM (active) |
| CCCCn1c(N)c(N(CC)C(=O)c2ccccc2C(F)(F)F)c(=O)[nH]c1=O | 0.0447% | – |
| COc1cc2cc(C(=O)N/N=C/c3cccc(OC)c3OC)[nH]c2cc1OC | 6.33% | – |
| COc1cccc(C(=O)N/N=C(\C)c2cccc(NC(=O)c3ccc(F)cc3)c2)c1OC | -3.24% | – |
| CN(C)CCSc1nc(N)c2c3c(sc2n1)COC(C)(C)C3 | -8.2% | – |
| COc1cc(OC)nc(S(C)(=O)=O)n1 | -27.7% | – |
| CC(C)Oc1ccc(Cc2n[nH]c(=S)n2Cc2ccccc2)cc1Cl | -9.9% | – |

| SMILES | activity, negative = inhibition | Potency |
| --- | --- | --- |
| O=C(NCCc1ccccc1Cl)C1CCC(=O)N(CCCc2ccccc2)C1 (stereo not drawn) | -8.62% | – |
| COC(=O)/C=C\C(=O)Nc1cccc([N+](=O)[O-])c1 | – | 1.26 µM (active) |
| CC(C)n1c(=S)[nH]c2cc(C(F)(F)F)ccc21 | – | 10 µM (active) |
| Oc1ccc(Cl)cc1/C=N/c1nc2ccccc2[nH]1 | -9.3% | – |
| O=C1C[C@@H](c2ccc3ccccc3c2)N1S(=O)(=O)c1ccccc1[N+](=O)[O-] | -6.73% | – |
| CN(C)c1ccc(/C=C/C(=O)c2ccc(O)cc2)cc1[N+](=O)[O-] | – | 5.01 µM (active) |
| Cc1cc(F)ccc1NC(=S)NCCc1ccccc1 | – | 5.62 µM (active) |
| O=C(Nc1cccc(F)c1)NC1CCCCCCC1 | 17.7% | – |
| CC1=C(C(N)=O)C(c2ccc3c(c2)OCO3)n2nc(-c3cccc(C)c3)nc2N1 (stereo not drawn) | – | 20 µM (active) |
| CCOc1cccc(/C=N/NC(=S)NCCN2CCOCC2)c1O | – | 2.24 µM (active) |
| Cc1ccc(NC(=O)C(C)c2cccc(C(=O)c3ccccc3)c2)cc1 (stereo not drawn) | – | 7.08 µM (active) |
| Cc1nc2ccc(C(=O)O)cc2[nH]1 | -8.16% | – |
| Cc1ccc(-c2ccnc3[nH]n(-c4ccccc4)c(=O)c23)cc1 | -8.24% | – |
| O=C(c1ccc(OC2CCN(C/C=C/c3ccc(F)cc3)CC2)cc1)N1CCCCC1 | 7.64% | – |
| CCOC(=O)c1ccc(NC(=O)c2cccnc2)cc1 | 3.63% | – |
| COc1ccc(NC2CCCN(C(=O)c3ccncc3)C2)cc1 (stereo not drawn) | 1.45% | – |
| COc1ccc(Oc2ncc3nc(C)c(=O)n(-c4ccccc4)c3n2)cc1 | 4.94% | – |
| O=C(Nc1ccc(NC(=O)c2ccccc2F)cc1)c1ccccc1F | -2.15% | – |
| COc1ccc(CCn2ccc(O)c(Cc3ccc(Cl)cc3Cl)c2=O)cc1OC | 7.07% [at 10 µM] | – |
| Cn1c(CC(=O)Nc2ccc(F)cc2)nnc1SCC(=O)NC1CCCCC1 | 1.19% | – |
